# Inconclusive results are not listed. Activity calls are given as the source filed them. Calls come from the whole dose curve; as a rule, active = well fitted inhibition curve with a large enough effect; inconclusive = small, poorly fitted or top-dose-only effect; inactive = no such curve, though single readings can be large or run the other way.
# Experiment: Primary qHTS for small molecule stabilizers of the endoplasmic reticulum resident proteome: Secreted ER Calcium Modulated Protein (SERCaMP) assay (AID 1508630)
# Conditions: SH-SY5Y GLuc-SERCaMP (Gaussia luciferase released on ER calcium loss) secretion, thapsigargin, luminescence; series mostly up to 38.4 µM
# Procedure, shortened: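 The SH-SY5Y reporter protocol was run at 3 concentrations up to 38.3 uM (primary) or 11 concentrations (follow-up): 16 h compound, 100 nM thapsigargin for 4 h, then extracellular luciferase luminescence.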
row,Structure (SMILES),outcome
1,CC12NC(Cc3ccccc31)c1ccccc12 (stereo not drawn),inactive
2,CCCn1c(C)c(C(=O)c2ccc3ccccc3c2)c2ccccc21,inactive
3,NNC(=O)c1ccc(O)cc1,inactive
4,Cc1o[nH]c(=O)c1CC(N)C(=O)O (stereo not drawn),inactive
5,C=CCN1CC[C@]23c4c5ccc(O)c4O[C@H]2/C(=N/NC(=O)c2ccccc2)CC[C@@]3(O)[C@H]1C5,inactive
6,N[C@@H](Cn1oc(=O)[nH]c1=O)C(=O)O,inactive
7,CNc1ccc2oc(C[C@H]3O[C@@]4(CC[C@H]3C)O[C@H]([C@H](C)C(=O)c3ccc[nH]3)[C@H](C)C[C@H]4C)nc2c1C(=O)O,inactive
8,CC(N)c1cccc(Cl)c1Cl (stereo not drawn),inactive
9,c1ccc2c(c1)[I+]c1ccccc1-2,inactive
10,Clc1cc(I)cc(Cl)c1NC1=NCCN1,inactive
11,CC(=O)NBr,inactive
12,CCCCCCCCCCCCCC(=O)O[C@@H]1[C@@H](C)[C@@]2(O)[C@@H](C=C(CO)C[C@@]3(O)C(=O)C(C)=C[C@@H]23)C2C(C)(C)[C@@]21OC(C)=O (stereo partly drawn),inactive
13,CC(=O)OCC1=C(C(=O)O)N2C(=O)[C@@H](NC(=O)CCC[C@@H](N)C(=O)O)[C@H]2SC1,inactive
14,NC(C(=O)O)c1cc(=O)[nH]o1 (stereo not drawn),inactive
15,C[C@@H]1O[C@H](C[N+](C)(C)C)CS1,inactive
16,C[C@H](Cc1ccc2c(c1)OC(C(=O)O)(C(=O)O)O2)NC[C@H](O)c1cccc(Cl)c1,inactive
17,CCn1cnc2c(Nc3cccc(Cl)c3)nc(N[C@@H]3CCCC[C@@H]3N)nc21,inactive
18,CCCN(CCC)[C@@H]1CCc2cccc(O)c2C1,inactive
19,C[Se]C[C@H](N)C(=O)O,inactive

row,Structure (SMILES),outcome
1,C[N+](C)(C)CC#CCOC(=O)Nc1cccc(Cl)c1,inactive
2,CN(C(=O)Cc1ccc(Cl)c(Cl)c1)C(CN1CCCC1)c1cccc(OCC(=O)O)c1 (stereo not drawn),inactive
3,CCCN1CC[C@@H]2c3cc(O)ccc3CC[C@@H]21,inactive
4,NC(N)=NOCC[C@H](N)C(=O)O,inactive
5,COc1ccc2c(c1)/C(=C/c1cnc[nH]1)C(=O)N2,inactive
6,C[N+]1(C)CCN(c2ccccc2)CC1,inactive
7,CCCN1CCc2cccc3c2[C@H]1Cc1ccc(O)c(O)c1-3,inactive
8,CN1CC[C@@]2(C)c3cc(O)ccc3N(C)C12 (stereo partly drawn),inactive
9,OCc1cnc[nH]1,inactive
10,CN(N=O)c1cc(O)ccc1O,inactive
11,N=C(N)c1ccc(CS(=O)(=O)F)cc1,inactive
12,CCCn1c(=O)c2[nH]c(C3CCCC3)nc2n(CCCOC(=O)c2ccc(S(=O)(=O)F)cc2)c1=O,inactive
13,Cc1sc2ccccc2c1CC1=NCCN1,inactive
14,NC(Cc1ccc(N(CCCl)CCCl)cc1)C(=O)O (stereo not drawn),inactive
15,O=C1C=CC(=O)C=C1,inactive
16,OC1CCCCC1N1CCC(c2ccccc2)CC1 (stereo not drawn),inactive
17,O=[N+]([O-])c1cc(O)c(O)c([N+](=O)[O-])c1,inactive
18,C[C@@H]1O[C@@H](O[C@H]2C[C@@H](O)[C@]3(CO)[C@@H]4C(CC[C@]3(O)C2)[C@@]2(O)CC[C@H]([C@@H]3COC(=O)C3)[C@@]2(C)C[C@H]4O)[C@H](O)[C@H](O)[C@H]1O (stereo partly drawn),inactive
19,C[N+](C)(C)CCOC(=O)CBr,inactive
